Screening data (PubChem)
Compounds with a hit are over-represented: about 1.2% of the library has one in this group of screens.
GRK2 inh = compounds blocking aptamer binding on GRK2 – biochemical, human GRK2, bead flow cytometry, HTS, primary screen; FAM-aptamer displacement from GRK2; Beta-adrenergic receptor kinase 1 (Homo sapiens), P25098; actives 0.59% (n = 330,000); inhibition of aptamer binding, % at 10 µM; AID 488847, 2010;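 active means inhibition of aptamer binding above 40%, roughly 3 SD of noise, on plates passing a quality check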;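 further: median bead fluorescence of bound FAM aptamer so fluorescent compounds give negative values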
Platelet DG rel = inhibitors of platelet dense granule secretion, primary screen, cell-based, MLPCN, human platelets | AID 1663, 2009 | inhibition, %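 (compounds screened at 7.5 µM in platelet-rich plasma)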 | human platelet-rich plasma, SFLLRN dense granule ATP release, luminescence | actives 0.22% (n = 300,000);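 active means mean replicate score, as percent of positive control, at or above 50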
NTR1 agonist = agonists of human NTR1, primary screen, imaging, U2OS cells, beta-arrestin-GFP, high content | NTR1-U2OS beta-arrestin-GFP spot imaging, agonist mode | activation, % at 20 µM | actives 0.17% (n = 330,000);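 active means activation at or above 40% of the spot to cytoplasm intensity ratio, with at least 20 cells analyzed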
Target sequence (P30989 whole entry, looked up): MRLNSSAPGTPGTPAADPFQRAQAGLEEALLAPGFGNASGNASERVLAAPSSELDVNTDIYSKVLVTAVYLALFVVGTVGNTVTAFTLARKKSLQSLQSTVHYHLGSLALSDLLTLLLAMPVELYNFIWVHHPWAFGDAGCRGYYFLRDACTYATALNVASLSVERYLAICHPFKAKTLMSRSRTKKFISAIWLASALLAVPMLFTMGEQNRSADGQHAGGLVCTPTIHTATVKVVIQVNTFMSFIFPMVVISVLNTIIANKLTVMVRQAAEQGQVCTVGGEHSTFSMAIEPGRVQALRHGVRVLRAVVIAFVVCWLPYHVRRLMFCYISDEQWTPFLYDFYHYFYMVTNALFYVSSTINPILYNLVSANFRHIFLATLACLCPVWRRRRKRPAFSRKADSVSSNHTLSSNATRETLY
MIN6 prolif = inducers of MIN6 beta-cell proliferation, primary screen, ATP luminescence, uHTS | MIN6 cells proliferation, ATPlite luminescence, 48 h; cells starved in 0.2% serum; 100% = growth in 10% serum | proliferation, % at 10 µM | actives 0.29% (n = 330,000);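 active means compounds whose signal lies at least 3.5 SD above the mean of all wells on their plate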
GRK2 CP1 = GRK2 aptamer-displacing inhibitors, retest, confirmation, biochemical, cherry pick 1, bead flow cytometry; bead-bound GRK2, FAM-aptamer displacement; aptamer displacement, % at 10 µM; actives 4% (n = 2,000); shares compounds with GRK2 inh; AID 504451, 2011;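 active means aptamer displacement above 40%, near three times the noise of non-fluorescent compounds, on plates passing quality checks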;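 further: negative values mostly reflect intrinsic compound fluorescence rather than true enhancement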
Aptamer quench SP = aptamer fluorescence quenching in GRK2 counter-screen; shares compounds with GRK2 inh; Carboxyfluorescein RNA aptamer on beads, flow cytometry quenching; stronger effect = lower value; fluorescence response (% of DMSO), % at 10 µM; 2,000 tested, under 10 active; AID 504580;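 active means compounds that quench the bead-bound fluorescent RNA probe, cutting fluorescence to under half of the solvent control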;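 further: counterscreen run without GRK2 so only probe quenching by compound is measured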
GRK2 CP2 = GRK2 aptamer-displacing inhibitors, hit retest, confirmation, biochemical, cherry pick 2, bead flow cytometry; 360 tested, under 10 active; shares compounds with GRK2 inh; inhibition of aptamer binding, % at 10 µM; bead-bound GRK2, FAM-aptamer displacement;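 active means inhibition of aptamer binding above 40%, about triple the noise seen with nonglowing compounds, on plates passing quality control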;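 further: negative values mostly come from compounds that fluoresce themselves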
FAM quench SP = counter-screen for GRK2 binding hits: quenchers of fluorescent RNA aptamer. shares compounds with GRK2 inh. carboxyfluorescein RNA aptamer beads, flow cytometry quenching; stronger effect = lower value. fluorescence response vs DMSO, % at 10 µM. 360 tested, under 10 active;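 active means response vs DMSO under 50%, meaning signal dropped by over half, treated as fluorescence quencher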;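 further: labelled aptamer on streptavidin beads without GRK2 as a quench counter-screen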
Numbers stand for hits; . = inactive; / = no result shown.

SMILES	GRK2 inh	Platelet DG rel	NTR1 agonist	MIN6 prolif	GRK2 CP1	Aptamer quench SP	others
Cc1ccc(NC(=O)COC(=O)C2(CC(=O)NC(C)(C)C)CCCC2)cc1C	.	/	.	.	.	.
CC(C)NC(=O)c1ccc2c(c1)N(CC(=O)N1CCCCC1)C(=O)C(C)(C)O2	.	.	.	.	/	/
Cc1ccccc1Cn1ccc(NC(=O)CCSc2nc(-c3ccco3)cc(C(F)(F)F)n2)n1	.	.	.	.	/	/
Oc1nc(Nc2ccccc2)sc1/C=C1\C=Nc2ccccc21	45.0	.	.	.	.	.
Cc1ccccc1Cn1ccc(NC(=O)c2cnn3c(C(F)(F)F)cc(-c4ccco4)nc23)n1	.	.	.	.	.	.
O=C1C2C3C=CC(C4CC34)C2C(=O)N1c1cccc2ccccc12 (configuration not stated)	.	.	.	.	/	/
CCc1ccc2nc3c(c(C(=O)O)c2c1)CCC3	.	.	.	.	/	/	GRK2 CP2=.;FAM quench SP=.
O=C(O)[C@H](Cc1ccccc1)NC(=O)N1CCCCCC1	100.0	.	.	.	.	.
COC(=O)[C@H](Cc1ccccc1)NC(=O)N1CCCCCC1	.	.	.	.	.	.
Cc1cc(NC(=O)c2ccc(Cl)cc2)no1	71.0	.	.	.	.	.
CC(C)(CNC(=O)c1cc(-c2ccc(Cl)s2)nc2ccccc12)N1CCOCC1	52	.	.	.	.	.
CN(Cc1ccccc1)C(=O)COC(=O)CCC(=O)c1ccc(F)cc1	.	/	.	.	.	.
Clc1c2c(nc3ccccc13)CCC2	.	.	.	.	/	/	GRK2 CP2=.;FAM quench SP=.
COc1ccc(S(=O)(=O)N2CCOCC2)cc1NC(=O)c1cccc(-n2cccc2)c1	.	.	.	.	/	/
COC(=O)CNC(=O)COC(=O)/C=C/c1cccs1	.	.	.	.	/	/
O=C(CNc1cccc(S(=O)(=O)N2CCCC2)c1)Nc1cccc(C(F)(F)F)c1	.	/	.	.	/	/
C=CCOc1ccc2ccccc2c1CNn1c(C)n[nH]c1=S	78	.	.	.	.	.
COc1ccc(/C=C2\SC(=S)N(CCC(=O)N3CCCCC3)C2=O)cc1	.	.	.	.	/	/
COc1cccc(-n2c(SCC(=O)O)nnc2-c2cccnc2)c1	62	.	.	.	.	.
COc1ccc2nc(Nc3nc(CSc4nnnn4-c4ccccc4)cc(=O)[nH]3)nc(C)c2c1	46.0	.	.	.	.	.
CC(=O)Nc1ccc(N2CCN(c3ccc(F)cc3)CC2)cc1	.	.	.	.	.	.
CCOc1ccc(OCC)c(S(=O)(=O)NCc2ccccc2)c1	42.0	.	.	.	.	.
CC(Cc1ccc(Cl)cc1)N1CCC(n2nccc2NC(=O)C2CCCC2)CC1 (configuration not stated)	.	.	.	.	/	/
COc1ccccc1CN(C)C(=O)CN1C(=O)c2ccccc2C1=O	.	.	.	.	/	/
Cn1c(C2=C(O)CN(Cc3ccccc3)C2=N)[n+](C)c2ccccc21	.	/	.	.	/	/
SMILES	GRK2 inh	Platelet DG rel	NTR1 agonist	MIN6 prolif	GRK2 CP1	Aptamer quench SP	others
CN(C(=O)Cn1cc(C(F)(F)F)cc(Cl)c1=O)C1CCS(=O)(=O)C1 (configuration not stated)	.	.	.	.	/	/
COc1cccc(-c2ncc3ccccc3c2COC(=O)c2ccco2)c1	.	/	.	.	/	/
CN(C)CCCN(C(=O)CCSc1ccccc1)c1nc2cc3c(cc2s1)OCO3	68.0	.	.	.	.	.
CCN(C(=O)CN1C(=O)c2ccc([N+](=O)[O-])cc2C1=O)C1CCCCC1	69.0	.	.	.	/	/	GRK2 CP2=.;FAM quench SP=35.0
CCOc1ccc(NC(=O)CN(C)C(=O)Cn2cnc3c2c(=O)n(C)c(=O)n3C)cc1OCC	.	.	.	.	/	/
Cc1ccc(S(=O)(=O)Nc2cc(Cl)c(O)c3ncccc23)cc1	55.0	.	.	.	/	/	GRK2 CP2=.;FAM quench SP=.
CCC(C)(C)NC(=O)C(c1ccccc1)N(C(=O)c1csnn1)C1CC1 (configuration not stated)	60.0	.	.	.	.	.
CCN(CC)c1ccc(/C=N/OCC(=O)Nc2cccc(C)c2)cc1	.	.	.	.	/	/
CCCOc1ccccc1C1C(C(=O)OC)=CN(C(C)C)C=C1C(=O)OC	.	.	.	.	/	/
COc1ccc(/C=C/CN2CCN(CCc3ccccc3)C(CCO)C2)cc1 (configuration not stated)	90.0	.	.	.	.	.
Cc1ccc2c(c1)NC(=O)[C@@]1(C)[C@@H](c3ccccc3)[C@H]3COc4ccccc4[C@@H]3N1C2=O	/	/	.	.	/	/
COC(=O)[C@H](Cc1ccccc1)NC(=O)N1CCN(c2ccc(F)cc2)CC1	.	.	.	.	.	.
CCOc1cc(-n2cnnn2)c(OCC)cc1NC(=O)c1cnccn1	.	.	.	.	/	/
Cc1ccc(Cl)cc1NC(=O)COC(=O)c1ccccc1O	85.0	.	.	.	.	.
CCOc1cc(N2CCOCC2)c(OCC)cc1NC(=O)c1cc(S(=O)(=O)N2CCOCC2)ccc1Cl	/	/	.	.	.	.
O=C(COC(=O)c1nc(Cl)ccc1Cl)NNC(=O)c1cccs1	.	.	.	.	/	/
O=C(Nc1nccs1)C(Br)C(Br)c1ccccc1 (configuration not stated)	.	.	.	.	/	/
O=C(Cn1c(NCCO)nc2ccccc21)NCC1CCCO1 (configuration not stated)	100.0	.	.	.	.	.
CCOc1ccc2nc(Nc3nc(CSc4nnnn4-c4ccccc4)cc(=O)[nH]3)nc(C)c2c1	.	.	.	.	/	/
O=C(Nc1nccs1)C(c1ccccc1)N1CCCCC1 (configuration not stated)	61.0	.	.	.	.	.
CC(=O)CCCC(NS(=O)(=O)CCC(Cl)(Cl)Cl)c1ccccc1 (configuration not stated)	.	.	.	.	/	/
O=C(NC1CCCCC1)c1cc(C2CC2)nn1-c1ccccc1	89.0	/	.	.	.	.
COc1ccc(-c2nc3ccccc3c(=O)n2CC(C)C)cc1	98.0	.	.	.	.	.
